# Reference: PubChem BioAssay (NCI)
# This is part of a sample that, as a whole, favours compounds with a hit. Of some 83,000 tested, about 20% had one in any assay.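 In brief: 96-well plates, 48 h treatment, single concentration, percent growth endpoint.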 A number with no mark means an inactive call. The source made the active and inactive calls. How the source made its calls: active means growth percent below 10; inactive means the rest.
# Assays:
# Experiment in all cases: NCI-60 one-dose screen, 48 h (100 = growth as untreated, 0 = no growth, -100 = all killed)
# [1] = system: NCI-H322M lung; conditions: 10 µM unless noted
# [2] = system: HOP-92 NSCLC; conditions: 10 µM unless noted
# [3] = system: NCI-H522 lung; conditions: 10 µM unless noted
# [4] = system: COLO 205 colon; conditions: 10 µM
# [5] = system: SNB-19 CNS; conditions: 10 µM unless noted
# [6] = system: U251 CNS; conditions: 10 µM unless noted
# [7] = system: SK-MEL-5 melanoma; conditions: 10 µM unless noted
# [8] = system: SK-MEL-2 melanoma; conditions: 10 µM unless noted
# [9] = system: EKVX NSCLC; conditions: 10 µM unless noted
# [10] = system: SN12C renal; conditions: 10 µM unless noted
# [11] = system: ACHN renal; conditions: 10 µM unless noted
# [12] = system: SR leukemia; conditions: 10 µM
# [13] = system: IGROV1 ovarian; conditions: 10 µM
# [14] = system: HS 578T breast; conditions: 10 µM unless noted
# [15] = system: MDA-MB-435 melanoma; conditions: 10 µM unless noted
# [16] = system: HCT-116 colon; conditions: 10 µM unless noted
# [17] = system: TK-10 renal; conditions: 10 µM unless noted
# [18] = system: CCRF-CEM leukemia; conditions: 10 µM unless noted
# [19] = system: T-47D breast; conditions: 10 µM unless noted
Structure (SMILES),growth [1],growth [2],growth [3],growth [4],growth [5],growth [6],growth [7],growth [8],growth [9],growth [10],growth [11],growth [12],growth [13],growth [14],growth [15],growth [16],growth [17],growth [18],growth [19]
CCOc1ccc(C(O)CN(C)Cc2ccccc2)cc1Cl (configuration not stated),102%,75.4%,97.1%,105%,100%,97.4%,93.2%,102%,95.7%,102%,109%,95.7%,106%,101%,103%,101%,,,
Nc1c(Br)cc([N+](=O)[O-])cc1[N+](=O)[O-],,120%,105%,116%,102%,101%,,138%,93.6%,104%,125%,111%,,106%,112%,108%,114%,118%,107%
CC(=O)Nc1ccc(C=C2C(=O)NC(=O)NC2=O)cc1,104%,91.5%,104%,106%,98.4%,103%,115%,109%,106%,103%,109%,95.7%,107%,,101%,101%,107%,86.1%,106%
N#[N+]c1nc2nc(N)[nH]c(=O)c2[nH]1,,93.2%,94.8%,103%,99.8%,91.5%,92.5%,101%,100%,99.9%,99.6%,94.2%,,92.9%,100%,96.8%,90%,95.1%,100%
C[CH2][Pb]([CH2]C)([CH2]C)[O]C(=O)COC,-11.1% (active),,,-7.82% (active),,-12.1% (active),-74.9% (active),-38.7% (active),,2.97% (active),,,-13% (active),-2.8% (active),-12.3% (active),-29.7% (active),,,17.2%
COc1ccc(/C=C(/C(=O)N2CCCC2)c2cc(OC)c(OC)c(OC)c2)cc1N,48.1%,46.1%,3.14% (active),5.31% (active),44.4%,31%,,42.6%,52.8%,40.8%,45.2%,19.5%,51.4%,15.2%,,23.5%,75.3%,19%,37.8%
O=C1c2ccccc2C(=O)N1[N+](=O)[O-],84.4%,91.1%,88.7%,116%,6.79% (active),93.2%,104%,104%,,97.2%,111%,95.4%,109%,106%,110%,112%,,90%,
Cc1ccc2oc(=O)c3c(c2c1)OC(N)=C(C#N)C3c1ccco1 (configuration not stated),98.8%,102%,91.6%,,96.9%,109%,101%,112%,94.9%,101%,101%,107%,104%,93.5%,105%,99.9%,108%,96.4%,
N#CC1c2ccccc2C=CN1C(=O)c1ccc(N(CCCl)CCCl)cc1 (configuration not stated),,81%,69%,103%,82.4%,,84%,104%,86.8%,,86.9%,86.6%,98.2%,99.5%,79.4%,104%,107%,,65.3%
Cc1cc(NC(=O)/C=C/c2ccc([N+](=O)[O-])cc2)ccc1S(=O)(=O)F,84.8%,,,102%,109%,,100%,107%,,92.4%,105%,81.3%,101%,,99.7%,113%,96.2%,98.2%,87.6%
